# PubChem BioAssay (Tox21)
# Inconclusive results are not listed. Where a call stands in place of a potency, no number is given. A number with no mark means an inactive call. Calls of active or inactive are those of the source. Calls come from the whole dose curve; as a rule, active = well fitted cell-killing curve with a large enough effect in the repeat runs; inconclusive = weak or mixed curves, or effect the other way; inactive = flat fitted curve, though single readings scatter.
# Key:
# [1] = cAMP Responsive Elements (CRE) small molecule antagonists, cell-based qHTS assay: qHTS cell viability counter screen (AID 2060913); note: nearly all actives have a fitted effect of over 40% in size
# How it was run: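 Cytotoxicity read in the same wells as the CRE-bla HEK293T antagonist assay: after 3 h compound with 0.25 uM NKH477 final and 2 h beta-lactamase substrate, CellTiter-Glo luminescence measured.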
# [2] = cAMP Responsive Elements (CRE) small molecule agonists, cell-based qHTS assay: qHTS cell viability counter screen (AID 2060914);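 note: viability read after 3 h of compound exposure; nearly all actives have a fitted effect of over 50% in size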
# How it was run: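 HEK 293T CRE-bla; DMEM + 10% dialyzed FBS, 25 mM HEPES; 18 h pre-incubation; compound 3 h, 37 °C/5% CO2; CellTiter-Glo added after reporter read; luminescence after 30 min RT.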
# Potency is the fitted concentration of half-maximal effect.
SMILES,Potency [1],Potency [2]
CCCCN(CCC(=O)OCC)C(C)=O,inactive,inactive
OC1C(O)C(O)C(O)C(O)C1O (stereo unspecified),inactive,inactive
CN1CCN(C2=Nc3ccccc3Oc3ccc(Cl)cc32)CC1,inactive,inactive
O=C(O)C1CCC(C(=O)O)CC1 (stereo unspecified),inactive,inactive
NO,inactive,inactive
COc1ccc(NC(C)=O)cc1N,inactive,inactive
CN1CCN(N)CC1,inactive,inactive
CC1=CC(=O)NS(=O)(=O)O1,inactive,inactive
Cc1cccc(C)c1NC(=O)c1ccc(N)cc1,inactive,inactive
CO[C@@]1(NC(=O)C(C(=O)O)c2ccc(O)cc2)C(=O)N2C(C(=O)O)=C(CSc3nnnn3C)CO[C@@H]21 (stereo partly specified),inactive,inactive
CCCc1ncc(C[n+]2ccccc2C)c(N)n1,inactive,inactive
CC1=C(/C=C/C(C)=C/C=C/C(C)=C\C(=O)O)C(C)(C)CCC1,inactive,inactive
O=C(O)[C@@H](O)[C@H](O)[C@H](O)[C@@H](O)C(=O)O,inactive,inactive
COc1cc(C)ccc1O,inactive,inactive
Brc1cc(-c2ccc(Br)c(Br)c2Br)cc(Br)c1Br,inactive,inactive
CN(C)CC/C=C1\c2ccccc2Sc2ccc(Cl)cc21,inactive,inactive
Clc1ccnc(Cl)n1,inactive,inactive
O=C(c1ccc(O)cc1)c1ccc(O)cc1O,inactive,inactive
Cc1ccc(NC(=O)N(C)C)cc1NC(=O)N(C)C,inactive,inactive
Cc1cc(C)c(N)cc1C,inactive,inactive

SMILES,Potency [1],Potency [2]
CC(=O)CC(=O)Nc1ccc2[nH]c(=O)[nH]c2c1,inactive,inactive
Cc1cccc(C)n1,inactive,inactive
O=[N+]([O-])c1cccc(I)c1,inactive,inactive
O=C1c2ccccc2C(=O)c2cc(S(=O)(=O)O)ccc21,inactive,inactive
CSc1ccc2c(c1)N(CCC1CCCCN1C)c1ccccc1S2 (stereo unspecified),60.9 µM (active),60.9 µM (active)
O=C1N=C(O)CN1/N=C/c1ccc(-c2ccc([N+](=O)[O-])cc2)o1,inactive,inactive
CC(C)c1ccccc1,inactive,inactive
CCOc1ccc(NC(=O)CC(C)=O)cc1,inactive,inactive
Nc1ccc(O)c(N)c1,inactive,inactive
CCc1cc2cc(OC)c(OC)cc2c(Cc2ccccc2)n1,inactive,inactive
CCCCCCCCC=O,inactive,inactive
CCOC(/C=C(\C)CCC=C(C)C)OCC,inactive,inactive
CCCCC(CC)COP(=O)(OCC(CC)CCCC)OCC(CC)CCCC (stereo unspecified),inactive,inactive
CC1=C(CC=O)C(C)(C)CCC1,inactive,inactive
Cc1cc(O)c(Cl)cc1C,inactive,inactive
O=C[C@H](O)[C@@H](O)[C@H](O)[C@H](O)CO,inactive,inactive
CC(C)(C)N(CCO)CCO,inactive,inactive
COc1ccc(-n2nc(C(F)F)cc2-c2ccc(S(C)=O)cc2)cc1 (stereo unspecified),inactive,inactive
Cc1ccc([N+](=O)[O-])c(N)c1,inactive,inactive
CC(C)(C)c1cc(C(C)(C)C)c(O)c(C(C)(C)C)c1,inactive,inactive

SMILES,Potency [1],Potency [2]
O=C1CCN(c2ccccc2)N1,inactive,inactive
CC1(c2ccccc2)OC(C(=O)O)=CC1=O (stereo unspecified),inactive,inactive
CCCCC1CCC(O)CC1 (stereo unspecified),inactive,inactive
O=[N+]([O-])c1ccccc1C(F)(F)F,inactive,inactive
CN(C)CCC(c1ccccc1)c1ccccn1 (stereo unspecified),inactive,inactive
CN1CCOC(c2ccccc2)c2ccccc2C1 (stereo unspecified),inactive,inactive
C=CCc1ccc(O)c(OC)c1,inactive,inactive
COc1ccc(CCN(C)CCCC(C#N)(c2cc(OC)c(OC)c(OC)c2)C(C)C)cc1OC (stereo unspecified),inactive,inactive
O=C(/C=C/c1ccccc1)OCCc1ccccc1,inactive,inactive
C=CC[N+]1([C@H]2C[C@H]3[C@@H]4CC[C@H]5C[C@H](OC(C)=O)[C@@H](N6CCCCC6)C[C@]5(C)[C@H]4CC[C@]3(C)[C@H]2OC(=O)CC)CCCCC1,inactive,inactive
Clc1cccc(Cl)n1,inactive,inactive
N[C@@H](Cc1cc(I)c(Oc2cc(I)c(O)c(I)c2)c(I)c1)C(=O)O,inactive,inactive
CC(CN)CC(C)(C)CCN (stereo unspecified),inactive,inactive
O=S(=O)(O)c1ccccc1,inactive,inactive
CCCCCCOC(=O)CCC,inactive,inactive
Cc1ccc(C(C)c2ccc(C)c(C)c2)cc1C,inactive,inactive
O=C(O)CN(CC(=O)O)CC(=O)O,inactive,inactive
O=C(CCS)OCC(COC(=O)CCS)(COC(=O)CCS)COC(=O)CCS,inactive,inactive
